The results in this text go back to ChEMBL document CHEMBL3988442, “University of Dundee, Small-Polar-MMV Screening Library” (2021).

For some of these results: Entries with a potency or affinity are not part of this list.

Holding throughout (design): scale not given: direction of the effect not stated beside the values
The target in test [1] is Protein translocase subunit SecA (Escherichia coli (strain K12)) (UniProt P10408). Description: Assay to Identify E. coli SecA ATPase Inhibitors. It counts as functional. The settings on record: 30 µM.
The target in test [2] is T1, Ubiquitin-activating enzyme e1, putative (Leishmania donovani (strain BPK282A1)) (UniProt E9BSI1).
T1 sequence (whole entry): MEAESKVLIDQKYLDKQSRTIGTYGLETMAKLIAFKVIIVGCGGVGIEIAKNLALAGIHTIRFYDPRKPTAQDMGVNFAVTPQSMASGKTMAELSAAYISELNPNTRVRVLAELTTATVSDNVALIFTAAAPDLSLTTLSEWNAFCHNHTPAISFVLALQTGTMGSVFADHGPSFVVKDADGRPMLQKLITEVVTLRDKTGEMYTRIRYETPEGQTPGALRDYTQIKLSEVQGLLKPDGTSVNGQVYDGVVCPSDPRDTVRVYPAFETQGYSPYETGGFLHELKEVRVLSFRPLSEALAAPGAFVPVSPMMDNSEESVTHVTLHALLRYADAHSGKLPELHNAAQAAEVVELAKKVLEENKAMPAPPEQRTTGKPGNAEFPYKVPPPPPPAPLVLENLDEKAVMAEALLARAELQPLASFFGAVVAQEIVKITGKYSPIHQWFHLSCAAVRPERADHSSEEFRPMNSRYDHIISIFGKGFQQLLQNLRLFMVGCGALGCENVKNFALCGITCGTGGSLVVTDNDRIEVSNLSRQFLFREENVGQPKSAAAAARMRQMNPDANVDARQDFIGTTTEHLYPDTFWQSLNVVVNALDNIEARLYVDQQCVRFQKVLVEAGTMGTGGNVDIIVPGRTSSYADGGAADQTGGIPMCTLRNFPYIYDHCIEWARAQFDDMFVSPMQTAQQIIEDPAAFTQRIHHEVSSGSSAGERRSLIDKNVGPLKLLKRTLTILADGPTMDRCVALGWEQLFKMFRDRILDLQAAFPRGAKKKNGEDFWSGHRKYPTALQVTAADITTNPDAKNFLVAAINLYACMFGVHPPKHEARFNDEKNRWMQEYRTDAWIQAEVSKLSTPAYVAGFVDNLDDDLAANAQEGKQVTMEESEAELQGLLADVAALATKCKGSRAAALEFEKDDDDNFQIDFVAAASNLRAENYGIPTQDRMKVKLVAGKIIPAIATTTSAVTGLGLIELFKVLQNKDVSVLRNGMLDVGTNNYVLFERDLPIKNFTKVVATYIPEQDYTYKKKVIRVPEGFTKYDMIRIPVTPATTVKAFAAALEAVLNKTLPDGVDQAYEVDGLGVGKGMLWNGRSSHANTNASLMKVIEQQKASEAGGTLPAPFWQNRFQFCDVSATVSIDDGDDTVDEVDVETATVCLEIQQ
In words: Leishmania donovani Ubiquitin Activating Enzyme (LdE1). It counts as functional. The settings on record: 30 µM.

The target of test [3] is AMP-activated protein kinase, AMPK (Homo sapiens) (UniProt P54646+O43741+P54619+Q9UGJ0+Q9Y478+Q13131+Q9UGI9). Description: AMP-dependent Kinase enzyme assay. An in vitro enzyme assay that detects ADP turnover that is directly proportional to AMPK activity. This uses naive AMPK that is activated during the assay with MK-8722. Type of test: functional. Particulars: 30 µM.

The target in test [4] is Sialic acid-binding Ig-like lectin 9 (Homo sapiens) (UniProt Q9Y336). In words: Hs-Siglec9 ALPHAscreen SOP 20170721. Particulars: 10 µM. In general terms: In Alpha technology, singlet oxygen from a donor bead excites a nearby acceptor bead.
A further test deals with Trypanosoma cruzi. In words: Trypanosoma cruzi phosphomannomutase and mannose-1-phosphate guanylyltransferase assay. It counts as functional. The settings on record: 10 µM.
For test [5], the target named is T2, Arginase-2, mitochondrial (Homo sapiens) (UniProt P78540).
T2 sequence (whole entry): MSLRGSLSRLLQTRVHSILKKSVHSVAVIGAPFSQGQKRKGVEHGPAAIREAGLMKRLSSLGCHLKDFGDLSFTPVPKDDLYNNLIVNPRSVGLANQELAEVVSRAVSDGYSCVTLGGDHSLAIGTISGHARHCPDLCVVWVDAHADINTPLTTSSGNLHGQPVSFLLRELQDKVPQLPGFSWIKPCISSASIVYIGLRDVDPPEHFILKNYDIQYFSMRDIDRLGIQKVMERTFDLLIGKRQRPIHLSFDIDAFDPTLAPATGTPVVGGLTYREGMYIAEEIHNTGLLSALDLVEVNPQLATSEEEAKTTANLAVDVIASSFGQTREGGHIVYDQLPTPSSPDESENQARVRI
In words: in vitro enzyme assay to detect the production of urea directly proportional to the activity of Arginase II. Also: in the data most compounds retested in dose-response had high values. It counts as functional. The settings on record: 33.3 µM.

Test [6] has as its target T3, Proteasome subunit beta (Trypanosoma cruzi) (UniProt O96673).
T3 sequence (whole entry): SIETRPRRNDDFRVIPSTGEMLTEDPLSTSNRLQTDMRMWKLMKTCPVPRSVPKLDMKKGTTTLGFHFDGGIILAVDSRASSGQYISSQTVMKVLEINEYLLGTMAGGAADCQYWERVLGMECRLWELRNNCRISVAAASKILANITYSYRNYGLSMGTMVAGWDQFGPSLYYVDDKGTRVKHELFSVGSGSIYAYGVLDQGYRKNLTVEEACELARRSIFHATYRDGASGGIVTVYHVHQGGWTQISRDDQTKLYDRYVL
In words: Trypanosoma cruzi proteasome chymotrypsin-like activity (TcProtChymo) assay. Also: in the data most compounds retested in dose-response had high values. It counts as functional. The settings on record: 9.37 µM.

The species named for the next test is Homo sapiens. In words: To identify inhibition of the IFN signalling (Jak-Stat) pathway via expression of an eGFP reporter gene under the control of an IFN-stimulated response element (ISRE) containing MxA promoter. Type of test: functional. The settings on record: 30 µM. (A reporter such as luciferase makes a cellular process visible.)
The target in test [7] is T4, Tyrosyl-tRNA synthetase, putative (Trypanosoma cruzi (strain CL Brener)) (UniProt Q4DSP6).
T4 sequence (whole entry): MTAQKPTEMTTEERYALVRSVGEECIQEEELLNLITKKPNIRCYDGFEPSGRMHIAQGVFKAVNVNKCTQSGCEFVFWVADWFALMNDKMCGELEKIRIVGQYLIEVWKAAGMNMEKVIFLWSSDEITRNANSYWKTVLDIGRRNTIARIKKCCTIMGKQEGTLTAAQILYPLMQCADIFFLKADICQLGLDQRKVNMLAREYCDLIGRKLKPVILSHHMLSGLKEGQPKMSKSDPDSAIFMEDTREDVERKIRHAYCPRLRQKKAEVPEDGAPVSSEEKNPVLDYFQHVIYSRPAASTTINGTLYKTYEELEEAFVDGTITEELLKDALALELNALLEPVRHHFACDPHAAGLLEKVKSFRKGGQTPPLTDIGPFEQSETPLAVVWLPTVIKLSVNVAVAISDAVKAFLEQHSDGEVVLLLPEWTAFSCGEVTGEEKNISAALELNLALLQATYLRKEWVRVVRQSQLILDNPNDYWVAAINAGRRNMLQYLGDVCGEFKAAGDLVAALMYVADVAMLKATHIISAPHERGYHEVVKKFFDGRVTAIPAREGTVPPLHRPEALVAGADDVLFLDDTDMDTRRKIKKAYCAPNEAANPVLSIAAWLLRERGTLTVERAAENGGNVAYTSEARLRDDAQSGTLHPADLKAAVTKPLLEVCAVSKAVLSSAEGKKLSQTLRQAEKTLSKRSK
In words: Trypanosoma cruzi tyrosyl tRNA synthetase (TcYRS) _High Tyrosine SOP. Also: in the data most compounds retested in dose-response had high values. It counts as functional. The settings on record: 30 µM.

Test [8] concerns the target T4, Tyrosyl-tRNA synthetase, putative (Trypanosoma cruzi (strain CL Brener)). In words: Trypanosoma cruzi tyrosyl tRNA synthetase (TcYRS) SOP. Type of test: functional. The settings on record: 30 µM.
The target of test [9] is Chromo domain-containing protein 1 (Saccharomyces cerevisiae (strain ATCC 204508 / S288c) (Baker's yeast)) (UniProt P32657). Description: ScCHD-1 Enzyme Inhibition Assay. Also: in the data most compounds retested in dose-response had high values. It counts as functional. Particulars: 30 µM.
Sequence of Chromo domain-containing protein 1 (Saccharomyces cerevisiae (strain ATCC 204508 / S288c) (Baker's yeast)) (P32657 whole entry, the tested form may be a part): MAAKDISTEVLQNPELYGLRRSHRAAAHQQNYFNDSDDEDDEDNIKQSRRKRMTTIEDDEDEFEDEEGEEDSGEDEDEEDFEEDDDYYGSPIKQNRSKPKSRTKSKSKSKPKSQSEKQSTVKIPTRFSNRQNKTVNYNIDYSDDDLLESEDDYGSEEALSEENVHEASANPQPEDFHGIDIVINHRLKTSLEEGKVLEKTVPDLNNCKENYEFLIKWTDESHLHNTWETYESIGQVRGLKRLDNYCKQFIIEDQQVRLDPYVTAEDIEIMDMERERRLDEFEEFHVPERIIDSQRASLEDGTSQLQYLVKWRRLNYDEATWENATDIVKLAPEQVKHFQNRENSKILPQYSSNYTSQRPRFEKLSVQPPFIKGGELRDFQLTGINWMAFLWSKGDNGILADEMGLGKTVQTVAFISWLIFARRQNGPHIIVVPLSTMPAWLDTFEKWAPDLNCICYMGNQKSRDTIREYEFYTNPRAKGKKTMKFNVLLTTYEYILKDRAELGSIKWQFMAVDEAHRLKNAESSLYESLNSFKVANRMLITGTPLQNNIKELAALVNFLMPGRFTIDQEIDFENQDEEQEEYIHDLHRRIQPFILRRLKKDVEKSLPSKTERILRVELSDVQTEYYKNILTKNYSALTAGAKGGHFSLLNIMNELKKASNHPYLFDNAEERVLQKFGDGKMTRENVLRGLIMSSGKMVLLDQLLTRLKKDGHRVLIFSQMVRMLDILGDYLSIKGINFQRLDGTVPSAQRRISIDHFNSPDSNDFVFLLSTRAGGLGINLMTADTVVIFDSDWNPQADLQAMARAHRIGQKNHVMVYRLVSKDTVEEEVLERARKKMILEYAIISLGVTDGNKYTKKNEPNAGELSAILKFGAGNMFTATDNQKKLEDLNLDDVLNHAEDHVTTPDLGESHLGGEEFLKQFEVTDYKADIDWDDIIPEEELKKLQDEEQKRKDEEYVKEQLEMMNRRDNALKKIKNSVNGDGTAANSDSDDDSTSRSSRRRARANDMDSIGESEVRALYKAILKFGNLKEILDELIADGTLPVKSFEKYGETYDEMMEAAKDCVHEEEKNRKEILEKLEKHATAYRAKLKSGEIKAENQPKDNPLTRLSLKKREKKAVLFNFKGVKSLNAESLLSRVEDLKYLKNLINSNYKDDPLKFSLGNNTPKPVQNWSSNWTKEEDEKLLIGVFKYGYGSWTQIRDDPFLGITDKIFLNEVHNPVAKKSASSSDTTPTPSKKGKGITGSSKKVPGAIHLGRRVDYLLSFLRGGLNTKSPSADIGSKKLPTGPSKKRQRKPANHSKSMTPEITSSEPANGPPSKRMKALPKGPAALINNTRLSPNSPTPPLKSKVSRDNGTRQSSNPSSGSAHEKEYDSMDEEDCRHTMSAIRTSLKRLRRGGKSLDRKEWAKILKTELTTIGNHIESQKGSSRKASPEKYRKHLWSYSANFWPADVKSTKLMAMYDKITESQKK

Sequence of Protein translocase subunit SecA (Escherichia coli (strain K12)) (P10408 whole entry): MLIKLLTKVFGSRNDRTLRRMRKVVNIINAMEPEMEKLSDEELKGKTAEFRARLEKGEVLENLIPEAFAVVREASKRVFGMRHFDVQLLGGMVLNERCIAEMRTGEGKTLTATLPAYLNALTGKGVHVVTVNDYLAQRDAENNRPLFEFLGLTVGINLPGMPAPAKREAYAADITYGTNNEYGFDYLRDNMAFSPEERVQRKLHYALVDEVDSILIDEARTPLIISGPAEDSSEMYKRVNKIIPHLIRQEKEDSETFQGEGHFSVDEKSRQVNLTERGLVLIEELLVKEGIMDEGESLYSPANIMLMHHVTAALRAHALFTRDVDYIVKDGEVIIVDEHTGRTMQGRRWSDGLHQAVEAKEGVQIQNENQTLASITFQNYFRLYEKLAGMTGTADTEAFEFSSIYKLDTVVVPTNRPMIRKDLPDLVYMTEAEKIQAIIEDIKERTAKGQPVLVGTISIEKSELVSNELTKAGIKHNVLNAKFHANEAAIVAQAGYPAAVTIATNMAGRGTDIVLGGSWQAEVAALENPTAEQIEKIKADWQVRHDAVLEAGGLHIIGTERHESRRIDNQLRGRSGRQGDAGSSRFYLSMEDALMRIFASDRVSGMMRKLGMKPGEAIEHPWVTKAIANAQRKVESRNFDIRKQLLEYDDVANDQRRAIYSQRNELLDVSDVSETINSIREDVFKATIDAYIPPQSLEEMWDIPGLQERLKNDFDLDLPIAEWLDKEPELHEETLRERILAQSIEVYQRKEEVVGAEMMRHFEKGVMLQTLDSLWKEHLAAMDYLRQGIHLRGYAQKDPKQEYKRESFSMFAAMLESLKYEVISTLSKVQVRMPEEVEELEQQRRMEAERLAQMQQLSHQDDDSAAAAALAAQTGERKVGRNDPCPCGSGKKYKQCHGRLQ
Sequence of Sialic acid-binding Ig-like lectin 9 (Homo sapiens) (Q9Y336 whole entry): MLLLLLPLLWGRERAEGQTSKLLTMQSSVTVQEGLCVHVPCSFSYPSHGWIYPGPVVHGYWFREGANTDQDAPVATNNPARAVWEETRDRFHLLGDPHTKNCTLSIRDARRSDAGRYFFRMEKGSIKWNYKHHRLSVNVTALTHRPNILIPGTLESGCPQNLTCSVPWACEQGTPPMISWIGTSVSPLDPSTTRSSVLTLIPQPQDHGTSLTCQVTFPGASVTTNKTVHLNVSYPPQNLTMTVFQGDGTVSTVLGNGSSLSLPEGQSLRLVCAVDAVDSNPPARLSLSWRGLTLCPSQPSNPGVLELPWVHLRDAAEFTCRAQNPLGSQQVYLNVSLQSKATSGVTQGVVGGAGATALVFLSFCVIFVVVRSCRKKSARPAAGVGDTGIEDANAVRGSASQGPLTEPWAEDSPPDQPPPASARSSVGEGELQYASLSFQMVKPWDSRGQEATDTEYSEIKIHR

Consider `Cn1cc(CCC(=O)N2C[C@H]3CC[C@@H]2CN(Cc2ccccc2)C3)cn1`, for which the Percent Effect is -5.96% in test [1]; 4.17% in [2]; 9.13% in [3]; -7.5% in test [4]; -1.07% in the test with Trypanosoma cruzi; -3.53% in [5]. Further, the Percent Effect in test [6] is 8.77%; in the test listed under Homo sapiens, -28.4%; in [7] it was 1.05%; in test [8] it was 5.13%; in test [9], -1.41%.

Regarding `CC(C)CN1CCc2[nH]cnc2C12CCN(C(=O)c1cccnc1)CC2`, the Percent Effect was -8.51% in test [1]; 0% in test [2]; -4.57% in [3]; 3.2% in test [4]; -3.99% in the test with Trypanosoma cruzi; -1.56% in [5]. For the same compound, the Percent Effect is 14.3% in test [6]; 12.4% in the test filed under Homo sapiens; -3.83% in [7]; -6.17% in test [8]; -6.87% in test [9].

Turning to `Cc1occc1C(=O)N1CCC2(CCC2NC(=O)c2ccn(C)c2)CC1` (stereo unspecified), the Percent Effect is -5.67% in [1]; 8.11% in test [2]; 3.15% in [3]; -1.3% in test [4]; 4.79% with Trypanosoma cruzi; -3.5% in [5]. Also, the Percent Effect in test [6] is 12%; in the test listed under Homo sapiens, -2.79%; in test [7] it was 6.49%; in [8], 15.4%; in test [9], 3.75%.

Regarding `CCS(=O)(=O)N1CC[C@H](OC)[C@@H]1Cc1ccncc1`, the Percent Effect in test [1] is -2.5%; in test [2] it was 13.5%; in test [3], -1.61%; in [4], -11.3%; with Trypanosoma cruzi, -4.59%; in test [5], -9.87%. Besides, the Percent Effect in test [6] was 15.3%; in the test listed under Homo sapiens it was 7.61%; in test [7], 0%; in [8] it was 7.69%; in test [9] it was -5.24%.

As to `CCc1ccc(CN2CCC3(CC2)CNC(=O)CO3)o1`, the Percent Effect in [1] was -2.61%; in test [2] it was 2.7%; in test [3], 1.59%; in test [4] it was -0.0986%; in the test with Trypanosoma cruzi, 1.76%; in [5], 1.25%. Besides, the Percent Effect in test [6] is 1.77%; in the test filed under Homo sapiens, -14.2%; in test [7], 2.97%; in [8] it was -3.66%; in [9], -0.389%.

For the compound `COCCCNC(=O)CN(C)C(=O)c1cc(C)sc1C`, the Percent Effect in [1] was -3.23%; in test [2], -359%; in [3], 0.833%; in [4] it was 1.88%; with Trypanosoma cruzi it was -4.55%; in test [5] it was -1.66%. The Percent Effect in test [6] is 4.67%; in the test listed under Homo sapiens, 14.8%; in test [7], 5.94%; in test [8] it was 15.8%; in [9], -1.76%.

With `CCn1ccnc1CN1CCCN(C(=O)c2sccc2C#N)CC1`, the Percent Effect in [1] was -2.7%; in [2], -2.53%; in test [3], 1.18%; in test [4], 1.09%; in the test with Trypanosoma cruzi, 0.472%; in test [5], 1.52%. Also, the Percent Effect in test [6] was -4.01%; in the test listed under Homo sapiens, -12.1%; in [7] it was 6.4%; in [8], 8.86%; in [9], 0.721%.

Regarding `COC1CCCN(C(=O)Nc2nc(C)n(C)n2)C1` (stereo unspecified), the Percent Effect is -4.33% in test [1]; 8% in test [2]; -6.08% in test [3]; 5.49% in [4]; 1.27% in the test on Trypanosoma cruzi; 1.56% in test [5]. In addition, the Percent Effect in [6] is 11.2%; in the test listed under Homo sapiens it was 14.3%; in test [7], 6.01%; in test [8], 6.17%; in test [9], -6.37%.

With `Cc1nc(C)n(CC2CN(CC(=O)Nc3cccnc3)CCO2)n1` (stereo unspecified), the Percent Effect in test [1] is -3.48%; in test [2] it was 4.17%; in [3] it was 1.48%; in test [4], -1.08%; in the test with Trypanosoma cruzi, -0.486%; in test [5] it was 2.65%. The Percent Effect is 2.1% in test [6]; -1.3% in the test listed under Homo sapiens; 4.21% in [7]; 5.13% in test [8]; 0.336% in [9].

As for `CN(C)C(=O)N[C@@H]1CN(Cc2ccc3c(c2)OCO3)[C@@H]2CCCO[C@@H]21`, the Percent Effect in test [1] is -4.35%; in [2], 5.33%; in test [3], 4.23%; in test [4], 8.52%; in the test on Trypanosoma cruzi it was -0.386%; in test [5] it was -58.6%. The Percent Effect in test [6] was 14.5%; in the test listed under Homo sapiens, 1.11%; in test [7] it was 7.29%; in test [8], 17.5%; in [9], -5.44%.

Turning to `Cn1c(C(F)(F)F)nn(CCNC(=O)CSCc2ccccc2)c1=O`, the Percent Effect is -3.49% in test [1]; 8.22% in test [2]; 2.99% in test [3]; 4.38% in [4]; 4.7% in the test with Trypanosoma cruzi; 5% in [5]. In addition, the Percent Effect was 4.79% in [6]; 14.2% in the test filed under Homo sapiens; 4.3% in test [7]; 15% in test [8]; -4.6% in [9].
